Data from the supplement of paper PMC6555819.

These sequences were tested on VDR:RXRa (NR concentration 270 nM, RXRa partner concentration 90 nM) (assay: PBM binding z-score (relative to random genomic background probes); higher = stronger binding; sequences stand for … in GC…GCGATTGACAGCGTAGAATGAAGG).
Description: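 Protein-binding microarray (Agilent 4x180K custom design, double-stranded 60-nt probes: 5' GC cap, 34-nt variable region, 24-nt constant primer region; full probe sequence given). Purified or IVT nuclear receptor:RXRα heterodimers (3:1 NR:RXRα, mostly 270:90 nM) or homodimers were incubated for 1 h in PBS with 2% milk and no ligand, then detected with Alexa488 antibodies. Fluorescence from o1-orientation probes (~5 replicates averaged) was converted to z-scores against 500 random hg19 background probes. Variable regions are seed direct-repeat (DR0–DR5) sites, all their single-nucleotide variants and half-site ablations.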
TTACCACGGTGAGCTGAGGTCGTTGATCCAACTC showed a PBM binding z-score of 1.57. For AGTCAAAGTTCACTAGCTAACGTAAGATTCAGCT, the PBM binding z-score was 3.66. In the case of CATTACGGGTCACGAGGTTATAGCACGACGAGCG, the PBM binding z-score is reported as 5.57. For CCGAATAGGTTATGGGGCATTCAGGCAACGGTGA, the PBM binding z-score was 0.258. GCGACTGGGGCACCAGCAGGTTACCATAACTTAA showed a PBM binding z-score of -0.157. CCTGCTAGGTCATGGTCAGCTTATCTACAGTATG was tested, and the PBM binding z-score was 1.54. For AGAACGAGGGCACGCTGGGTTGATAGCAGAGTAG, the PBM binding z-score was 2.53. For GCTATTAGTTGAAAGGGCAAACGAATGATTCTCG, the PBM binding z-score was 0.622. In the case of TCGAGTAGGTTACCAATGGGTCATTCAGCTTTCT, the PBM binding z-score is reported as 1.85. Sequence ATCTCCAGGTAACCAAGTTCAGTGAATGCCGAAC has a PBM binding z-score of 4.4. ATCTCTAGATAAGACTCAGTTCAGTGAAGAACGC showed a PBM binding z-score of 0.209. ATCTCTAGGTAAAGGTTCAGTGAATCCCGAGGAT gave a PBM binding z-score of 1.09. GCTGCTAGGTCAACTCATGGTCAGCTAAAGCTCG showed a PBM binding z-score of 1.71. Work on CCTAGTTGGTCAGGAGGTCACTCACCGGATATGA yielded a PBM binding z-score of 3.4. AACTCTAGGTAAGACTCAGTTCAGTGAAGAACGC showed a PBM binding z-score of 0.138. TATACAGGGTCAAAGGACAGAGTACGAATGTCGA showed a PBM binding z-score of 4.6. For GCTATTTGGTCAGTAAAAGGTCACACACCGGTCG, the PBM binding z-score was 4.32. With ATATGTAGGTTAGCTGGTGTCATTCAGACTAGGC the PBM binding z-score was 1.4. For ATCTCTAGGTAACAAGTTCAGTGAAAGAGAGGAC, the PBM binding z-score was 2.13. CCAGACAGGTGAACGGTAACTCAGTCTGGTACGC was tested, and the PBM binding z-score was -0.205. In the case of ACTCGGAGGACAAAGATCAGAGCTACGCCAGTGA, the PBM binding z-score is reported as -0.289. Work on ATCCCTAGGTAAAAGTTCAGTGAATCCCGAGGAT yielded a PBM binding z-score of 0.958. Sequence GCTATTAGCTGAAAGGGCAACCGAATGATTCTCG has a PBM binding z-score of -0.0457. Sequence CAAACTAGGTCATGAGGTCAAAGTCCGCTTCCCG has a PBM binding z-score of 6.08. For CCTAGTTGGTCAACGTCACACACGCTATAGGTAC, the PBM binding z-score was 0.309. With ACTAGCAGGCCAAGTTTTGGTCACTCAAACAAAG the PBM binding z-score was -0.348. GCATATAGATAATACAAGGTGAAAGTCCGATTGT gave a PBM binding z-score of 0.152. For TCATATAGGTAAATCCTAGGTGAAAGTCCGATCT, the PBM binding z-score was 0.7. For ACTTACGGGTCATCGAGGTTATAGCACGCGTATA, the PBM binding z-score was 7.51. For AGAATGAGGTTACCAAAGAACAGGGAAACGCTTG, the PBM binding z-score was 1.17. CCTACTGGGCCAAAAAGGTCATGGATGCCGATAA showed a PBM binding z-score of 4.54. With TAGCCTAGGTCATTGGGCCAGTATGGTACGCATC the PBM binding z-score was 2. CCGAGTAGGTTATGGGGCTTTCAGGCAACGGTGA gave a PBM binding z-score of -0.375. Work on CAAACTAGGTCACCGGAAGGTCCAAGTCCGCATG yielded a PBM binding z-score of 3.1. With CAAACTAGGTTACCGGAAGGTCAAAGTCCGCATG the PBM binding z-score was 4.16. In the case of ATCGAGAGGTCGTGAGGTGAGTATACAGAAAGGC, the PBM binding z-score is reported as 3.3. Work on ACTCGGAGGACAAAGGTTAGAGCTACGCCAGTGA yielded a PBM binding z-score of 0.555. CCTACTGGGCCATCCAGAGGTCATTGATCATATG showed a PBM binding z-score of 4.12. For CAAACTAGGACACCGGAAGGTCAAAGTCCGCATG, the PBM binding z-score was 3.3. Sequence CCTCGGAGGACAACAAGAGGTCAGAGCTGCCAGA has a PBM binding z-score of 2.88.
